Data on 8 molecules can be found in PubChem BioAssay (Tox21).

Assay [1] can be described thus: qHTS assay to identify small molecule antagonists of the sonic hedgehog signaling (Shh) pathway (AID 1259369). Further: nearly all actives have a fitted effect of over 45% in size. Further: potency means the concentration at half of the fitted maximal effect. In a few lines:
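3T3Gli1-Luc, conditioned-medium-stimulated, 24hr cpd, 37C/5% CO2; Gli1-driven firefly Luc luminescence after 30min RT with luciferase reagent. Cells plated 4hr before cpd.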
On the technique in general: In qHTS, concentration-response curves come from the screen itself.

Assay [2] concerns the target Estrogen receptor beta (Homo sapiens) (UniProt Q92731). The experiment in a line: qHTS assay to identify small molecule agonists of the estrogen receptor beta (ER-beta) signaling pathway (AID 1259377; active means well fitted activation curve with a large enough effect in the signal ratio in the repeat runs, not every such curve was filed as active; the % refers to the signal ratio). In a few lines: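 HEK293T ER-beta-UAS-bla; 2% charcoal-stripped FBS; cells pre-incubated 6 hr, compound 16 hr, 37C/5% CO2; LiveBLAzer B/G FRET substrate 2 h RT; fluorescence intensity read.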

Assay [3] has the same target. The assay can be described thus: qHTS assay to identify small molecule antagonists of the estrogen receptor beta (ER-beta) signaling pathway (AID 1259378; active means well fitted inhibition curve with a large enough effect in the signal ratio in the repeat runs, not every such curve was filed as active; the % refers to the signal ratio). The gist of the method: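 Antagonist mode: compounds added to beta-lactamase reporter HEK293T ER-beta-UAS cells stimulated with E2 (1nM final), 16 hr at 37C. LiveBLAzer B/G FRET substrate, 2 hours room temperature, fluorescence read-out.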

The nature of assay [4]: qHTS assay to identify small molecule agonists of the androgen receptor (AR) signaling pathway in the presence of an antagonist - cell viability counter screen (AID 1259379; active means well fitted curve in the direction sought with a large enough effect in the repeat runs; an effect the other way counts as inactive or inconclusive;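 further: MDA-kb2 human breast cancer cells carrying an MMTV luciferase reporter; series mostly up to about 92 µM; nearly all actives have a fitted effect of over 25% in size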). The gist of the method: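 Cells: MDA-kb2 (MMTV-luc, AR and GR elements), 3,000/well, 5 hr settle. Added: nilutamide 3.0uM final, then compounds (15 conc.). Incubation: 16 hr, 37C, no CO2. Read-out: CellTiter-Fluor, 1 hr, fluorescence.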

Assay [5] in a line: qHTS assay to identify small molecule agonists of the estrogen receptor beta (ER-beta) signaling pathway - cell viability counter screen (AID 1259380; active means well fitted curve in the direction sought with a large enough effect in the repeat runs; an effect the other way counts as inactive or inconclusive; further: nearly all actives have a fitted effect of over 30% in size). In a few lines:
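HEK293T ER-beta-UAS-bla; 2% CS-FBS; 6 hr pre-plate, 16 hr cpd at 37C/5% CO2; LiveBLAzer read first, then CellTiter-Glo 30 min RT, luminescence.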

The target in assay [6] is Estrogen receptor (Homo sapiens) (UniProt P03372). The assay can be described thus: qHTS assay to identify small molecule agonists of the estrogen receptor alpha (ER-alpha) signaling pathway in the presence of an antagonist (AID 1259383). Further: top concentration of the series differs between compounds; nearly all actives have a fitted effect of over 15% in size. In a few lines:
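VM7Luc4E2, endog. ER-alpha + 4×ERE-luc; charcoal-stripped FBS, phenol red-free, 5 d; 24hr plating; +10.0nM ICI-182,780 (final); cpds 15 conc, 22hr, 37C/5% CO2; ONE-Glo luminescence.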

Assay [7] in a line: qHTS assay to identify small molecule agonists or antagonists of the thyroid stimulating hormone receptor (TSHR) signaling pathway - wild type cell line counter screen (AID 1259384). In a few lines:
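Counter screen in untransfected Hek293: compounds (15-point titration, triplicate) plus phosphodiesterase inhibitor Ro20-1724 added after 18 h plating; 30 min RT. Intracellular cAMP via competitive d2/cryptate immunoassay, 1 h incubation.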

The nature of assay [8]: qHTS assay to identify small molecule agonists of the estrogen receptor alpha (ER-alpha) signaling pathway in the presence of an antagonist - cell viability counter screen (AID 1259386; active means well fitted curve in the direction sought with a large enough effect in the repeat runs; an effect the other way counts as inactive or inconclusive;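 further: series mostly up to about 92 µM; cells exposed to compounds for 22 h at 37 °C before the viability read; nearly all actives have a fitted effect of over 30% in size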). The gist of the method:
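VM7Luc4E2, stripped-serum pre-culture 5 d; 24hr plating; +ICI-182,780 10.0nM final; cpds 15 conc, 22hr, 37C/5% CO2; CellTiter-Fluor added at 21hr, fluorescence 1hr later.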

For assay [9], the target named is Progesterone receptor (Homo sapiens) (UniProt P06401). The assay can be described thus: qHTS assay to identify small molecule agonists of the progesterone receptor (PR) signaling pathway (AID 1346784). Further: nearly all actives have a fitted effect of over 30% in size. The gist of the method:
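Beta-lactamase reporter read-out: after 16 hr compound treatment at 37C and a further 2 hr at room temperature with LiveBLAzer B/G FRET substrate, fluorescence was measured in PR-UAS-bla HEK 293T cells grown in 2% charcoal-stripped serum.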

For assay [10] the target is unchanged. The experiment in a line: qHTS assay to identify small molecule antagonists of the progesterone receptor (PR) signaling pathway (AID 1346795; active means well fitted inhibition curve with a large enough effect in the signal ratio in the repeat runs, not every such curve was filed as active; the % refers to the signal ratio). The gist of the method:
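Read-out is fluorescence from the LiveBLAzer B/G FRET substrate, cleaved by a UAS-controlled beta-lactamase in PR-UAS-bla HEK293T cells after 16 hr exposure to compound plus 1 nM promegestone (final), followed by 2 hr at room temperature.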

Assay [11] is described as follows: qHTS assay to identify small molecule antagonists of the progesterone receptor (PR) signaling pathway - cell viability counter screen (AID 1346798; active means well fitted curve in the direction sought with a large enough effect in the repeat runs; an effect the other way counts as inactive or inconclusive;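 further: HEK293T PR-UAS-bla cells stimulated with the agonist R5020; series mostly up to about 92 µM; nearly all actives have a fitted effect of over 50% in size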). In a few lines:
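HEK293T PR-UAS-bla, 2% charcoal-stripped FBS; 4 hr pre-plate; cpd + R5020, 16 h 37C; LiveBLAzer read first; then CellTiter-Glo 30 min RT, luminescence.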

A short description of assay [12]: qHTS assay to identify small molecule agonists of the progesterone receptor (PR) signaling pathway - cell viability counter screen (AID 1346799). Further: nearly all actives have a fitted effect of over 45% in size. In a few lines: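 Luminescence from CellTiter-Glo, added after the beta-lactamase FRET read in the same wells, gave cytotoxicity in PR-UAS-bla HEK293T cells treated with compounds for 16 hr at 37C.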
The nature of assay [13]: qHTS assay to identify small molecule antagonists of the TGF-beta/Smad signaling pathway - cell viability counter screen (AID 1346824; active means well fitted curve in the direction sought with a large enough effect in the repeat runs; an effect the other way counts as inactive or inconclusive; further: nearly all actives have a fitted effect of over 50% in size). The gist of the method: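 Cytotoxicity counter-screen run in the same wells as the beta-lactamase Smad reporter read: CellTiter-Glo luminescence after 30 min at room temperature. HEK 293T SBE-bla cells had 5 hr compound exposure at 37 C with TGF-beta1 (0.25 ng/mL stock).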

A short description of assay [14]: qHTS assay to identify small molecule agonists of the TGF-beta/Smad signaling pathway - cell viability counter screen (AID 1346829; active means well fitted curve in the direction sought with a large enough effect in the repeat runs; an effect the other way counts as inactive or inconclusive; further: top concentration of the series differs between compounds; nearly all actives have a fitted effect of over 45% in size). The gist of the method:
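Cytotoxicity counter screen: CellTiter-Glo luminescence (30 min, room temperature) measured in the SBE-bla HEK 293T reporter wells after 5 hr compound treatment at 37 C and the 2 hr substrate step.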

A short description of assay [15]: qHTS assay to identify small molecule agonists of the TGF-beta/Smad signaling pathway (AID 1346859; active means well fitted activation curve with a large enough effect in the signal ratio in the repeat runs, not every such curve was filed as active; the % refers to the signal ratio; further: series mostly up to about 77 µM). The gist of the method: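 SBE-bla HEK 293T, 4,000 cells/well, plated o/n; cpd in DMSO, 5 hr, 37 C/5% CO2; B/G FRET substrate 2 hr RT; ex 405, em 460/530 nm.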
In assay [16] the target is Thyrotropin-releasing hormone receptor (Homo sapiens) (UniProt P34981). The experiment in a line: qHTS assay to identify small molecule antagonists of the thyrotropin-releasing hormone receptor (TRHR) signaling pathway (AID 1346877; active means well fitted inhibition curve with a large enough effect in the repeat runs, not every such curve was filed as active; further: series mostly up to about 51 µM). In a few lines:
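Intracellular calcium fluorescence, read kinetically every second over 3 min, reports TRH-evoked signalling in HEK293 cells carrying TRHR. Test compounds were added 5 min ahead of a 1 nM TRH challenge.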

Assay [17] shares this target. The experiment in a line: qHTS assay to identify small molecule agonists of the thyrotropin-releasing hormone receptor (TRHR) signaling pathway (AID 1346891). Further: series mostly up to about 58 µM. In a few lines: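 Intracellular calcium rise, read as fluorescence every second for 3 min, served as the agonist signal in dye-loaded HEK293 cells expressing TRHR; each compound ran at 15 concentrations in triplicate.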

Assay [18] has as its target Thyrotropin receptor (Homo sapiens) (UniProt P16473). The assay can be described thus: qHTS assay to identify small molecule antagonists of the thyroid stimulating hormone receptor (TSHR) signaling pathway (AID 1259385). Further: nearly all actives have a fitted effect of over 20% in size. The gist of the method:
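Antagonist mode: compound-treated TSHR-expressing HEK293 cells were stimulated with 1.5 ng/mL TSH (final) in presence of Ro20-1724 for 30 min at RT. HTRF cAMP detection after 1 h; each compound tested at 15 concentrations, triplicate.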

Assay [19] is described as follows: qHTS assay to identify small molecule antagonists of the estrogen receptor beta (ER-beta) signaling pathway - cell viability counter screen (AID 1259382; active means well fitted curve in the direction sought with a large enough effect in the repeat runs; an effect the other way counts as inactive or inconclusive;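 further: HEK293T cells carrying ER-beta-UAS-bla reporter stimulated with estradiol; series mostly up to about 92 µM; nearly all actives have a fitted effect of over 55% in size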). In a few lines: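 Cells: ER-beta-UAS-bla HEK293T, 2,000/well, 2% CS-FBS, 6 hr settle. Cpd + E2 (1nM final), 16 hr, 37C/5% CO2. Bla FRET substrate 2 hr RT, then CellTiter-Glo 30 min RT, luminescence.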
Assay [20] concerns the target Androgen receptor (Homo sapiens) (UniProt P10275). The assay can be described thus: qHTS assay to identify small molecule agonists of the androgen receptor (AR) signaling pathway in the presence of an antagonist (AID 1259381). Further: nearly all actives have a fitted effect of over 15% in size. The gist of the method: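 MDA-kb2 cells, 3,000/well, rested 5hr at 37C/0% CO2 → nilutamide 3.0uM final or buffer → compounds, 15 conc. → 16hr at 37C → ONE-Glo, 30min RT → luminescence.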

A number with no mark means an inactive call. Results filed as inconclusive are left out. Calls of active or inactive are those of the source. Unless noted, the call rests on the fitted dose curve.

Chain of Thyrotropin-releasing hormone receptor (Homo sapiens) (P34981 whole entry, looked up): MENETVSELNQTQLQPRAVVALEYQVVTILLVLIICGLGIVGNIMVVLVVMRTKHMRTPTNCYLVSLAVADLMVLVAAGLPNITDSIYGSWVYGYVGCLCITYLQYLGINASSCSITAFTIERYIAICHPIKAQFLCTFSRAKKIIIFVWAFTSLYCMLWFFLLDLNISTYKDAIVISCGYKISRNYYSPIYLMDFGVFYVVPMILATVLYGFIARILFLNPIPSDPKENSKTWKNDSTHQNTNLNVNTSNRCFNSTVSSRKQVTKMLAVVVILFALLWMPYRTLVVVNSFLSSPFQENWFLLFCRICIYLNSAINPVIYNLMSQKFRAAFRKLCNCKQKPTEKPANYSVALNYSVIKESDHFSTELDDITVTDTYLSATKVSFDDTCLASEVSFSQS
Chain of Estrogen receptor (Homo sapiens) (P03372 whole entry, looked up): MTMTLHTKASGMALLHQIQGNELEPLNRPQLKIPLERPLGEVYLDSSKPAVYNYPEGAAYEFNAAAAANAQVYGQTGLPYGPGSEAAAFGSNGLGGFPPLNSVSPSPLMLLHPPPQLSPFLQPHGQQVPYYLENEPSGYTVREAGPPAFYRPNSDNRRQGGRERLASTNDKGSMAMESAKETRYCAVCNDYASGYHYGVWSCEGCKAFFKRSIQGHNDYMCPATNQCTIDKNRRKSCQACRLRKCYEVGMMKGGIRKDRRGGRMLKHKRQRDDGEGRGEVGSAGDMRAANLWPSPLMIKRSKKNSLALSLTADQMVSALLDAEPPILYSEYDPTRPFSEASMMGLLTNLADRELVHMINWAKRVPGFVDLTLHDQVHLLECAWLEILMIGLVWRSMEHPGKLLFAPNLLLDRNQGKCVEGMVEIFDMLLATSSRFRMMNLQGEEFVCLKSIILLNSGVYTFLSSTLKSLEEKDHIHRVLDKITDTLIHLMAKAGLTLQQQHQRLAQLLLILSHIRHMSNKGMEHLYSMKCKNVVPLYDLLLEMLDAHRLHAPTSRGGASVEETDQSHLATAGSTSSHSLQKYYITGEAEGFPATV
Chain of Progesterone receptor (Homo sapiens) (P06401 whole entry, looked up): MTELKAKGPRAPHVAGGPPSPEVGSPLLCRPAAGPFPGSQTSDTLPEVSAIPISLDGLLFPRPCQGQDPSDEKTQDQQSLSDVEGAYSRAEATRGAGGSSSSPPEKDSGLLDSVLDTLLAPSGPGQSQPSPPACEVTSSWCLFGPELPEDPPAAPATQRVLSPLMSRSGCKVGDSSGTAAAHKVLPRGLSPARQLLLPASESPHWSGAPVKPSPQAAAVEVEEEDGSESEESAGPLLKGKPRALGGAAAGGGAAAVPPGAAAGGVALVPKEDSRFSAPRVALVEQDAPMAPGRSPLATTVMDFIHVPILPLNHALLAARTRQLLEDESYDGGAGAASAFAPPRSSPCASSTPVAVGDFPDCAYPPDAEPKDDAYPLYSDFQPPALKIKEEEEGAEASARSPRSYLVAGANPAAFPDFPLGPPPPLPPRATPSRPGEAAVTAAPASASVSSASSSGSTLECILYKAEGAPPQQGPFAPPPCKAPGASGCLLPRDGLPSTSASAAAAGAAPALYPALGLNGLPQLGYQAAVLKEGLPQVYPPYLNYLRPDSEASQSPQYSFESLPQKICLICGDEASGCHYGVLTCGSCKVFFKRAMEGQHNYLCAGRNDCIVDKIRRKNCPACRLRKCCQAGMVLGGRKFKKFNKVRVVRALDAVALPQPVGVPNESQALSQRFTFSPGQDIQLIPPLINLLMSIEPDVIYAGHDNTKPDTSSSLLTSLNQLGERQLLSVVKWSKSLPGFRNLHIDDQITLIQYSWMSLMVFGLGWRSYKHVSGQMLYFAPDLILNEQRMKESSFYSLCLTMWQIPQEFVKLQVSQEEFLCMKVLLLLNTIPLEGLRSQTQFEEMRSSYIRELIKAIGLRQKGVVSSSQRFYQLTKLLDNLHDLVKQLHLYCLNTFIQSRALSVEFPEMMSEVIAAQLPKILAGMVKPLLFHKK
Chain of Estrogen receptor beta (Homo sapiens) (Q92731 whole entry, looked up): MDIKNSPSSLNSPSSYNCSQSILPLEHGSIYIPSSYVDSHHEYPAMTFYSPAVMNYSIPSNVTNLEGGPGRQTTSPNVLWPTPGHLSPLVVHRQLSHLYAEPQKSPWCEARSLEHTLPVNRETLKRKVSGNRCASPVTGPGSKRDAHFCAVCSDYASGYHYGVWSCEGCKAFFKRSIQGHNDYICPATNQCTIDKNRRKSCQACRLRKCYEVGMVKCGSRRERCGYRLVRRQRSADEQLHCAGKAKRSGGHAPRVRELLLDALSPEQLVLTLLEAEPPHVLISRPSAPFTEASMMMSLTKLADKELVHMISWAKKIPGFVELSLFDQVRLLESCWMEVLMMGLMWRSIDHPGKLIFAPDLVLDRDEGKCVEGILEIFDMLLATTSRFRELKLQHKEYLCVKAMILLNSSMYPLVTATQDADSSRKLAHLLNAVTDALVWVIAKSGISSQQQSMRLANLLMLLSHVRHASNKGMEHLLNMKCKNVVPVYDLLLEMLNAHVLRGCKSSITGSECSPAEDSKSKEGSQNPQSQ
Chain of Thyrotropin receptor (Homo sapiens) (P16473 whole entry, looked up): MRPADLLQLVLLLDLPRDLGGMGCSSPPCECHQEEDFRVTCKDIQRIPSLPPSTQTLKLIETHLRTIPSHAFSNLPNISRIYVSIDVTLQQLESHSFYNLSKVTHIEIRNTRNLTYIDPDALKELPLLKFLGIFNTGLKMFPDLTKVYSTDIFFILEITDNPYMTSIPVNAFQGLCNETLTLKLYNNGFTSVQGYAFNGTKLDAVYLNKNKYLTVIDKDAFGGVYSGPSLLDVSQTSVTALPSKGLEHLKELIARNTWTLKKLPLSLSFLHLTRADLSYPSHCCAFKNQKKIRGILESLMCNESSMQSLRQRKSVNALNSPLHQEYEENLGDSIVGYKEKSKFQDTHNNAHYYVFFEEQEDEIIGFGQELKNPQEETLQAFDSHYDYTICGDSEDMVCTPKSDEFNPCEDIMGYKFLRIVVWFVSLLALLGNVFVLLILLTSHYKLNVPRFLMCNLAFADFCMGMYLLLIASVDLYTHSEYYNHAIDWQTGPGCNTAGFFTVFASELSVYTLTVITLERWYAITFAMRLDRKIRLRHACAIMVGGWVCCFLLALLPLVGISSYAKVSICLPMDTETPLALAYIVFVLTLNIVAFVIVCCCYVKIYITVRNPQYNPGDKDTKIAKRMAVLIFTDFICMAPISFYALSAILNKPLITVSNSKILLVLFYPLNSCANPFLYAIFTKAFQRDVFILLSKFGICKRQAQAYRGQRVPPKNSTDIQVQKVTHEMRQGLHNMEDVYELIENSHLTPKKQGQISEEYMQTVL
Chain of Androgen receptor (Homo sapiens) (P10275 whole entry, looked up): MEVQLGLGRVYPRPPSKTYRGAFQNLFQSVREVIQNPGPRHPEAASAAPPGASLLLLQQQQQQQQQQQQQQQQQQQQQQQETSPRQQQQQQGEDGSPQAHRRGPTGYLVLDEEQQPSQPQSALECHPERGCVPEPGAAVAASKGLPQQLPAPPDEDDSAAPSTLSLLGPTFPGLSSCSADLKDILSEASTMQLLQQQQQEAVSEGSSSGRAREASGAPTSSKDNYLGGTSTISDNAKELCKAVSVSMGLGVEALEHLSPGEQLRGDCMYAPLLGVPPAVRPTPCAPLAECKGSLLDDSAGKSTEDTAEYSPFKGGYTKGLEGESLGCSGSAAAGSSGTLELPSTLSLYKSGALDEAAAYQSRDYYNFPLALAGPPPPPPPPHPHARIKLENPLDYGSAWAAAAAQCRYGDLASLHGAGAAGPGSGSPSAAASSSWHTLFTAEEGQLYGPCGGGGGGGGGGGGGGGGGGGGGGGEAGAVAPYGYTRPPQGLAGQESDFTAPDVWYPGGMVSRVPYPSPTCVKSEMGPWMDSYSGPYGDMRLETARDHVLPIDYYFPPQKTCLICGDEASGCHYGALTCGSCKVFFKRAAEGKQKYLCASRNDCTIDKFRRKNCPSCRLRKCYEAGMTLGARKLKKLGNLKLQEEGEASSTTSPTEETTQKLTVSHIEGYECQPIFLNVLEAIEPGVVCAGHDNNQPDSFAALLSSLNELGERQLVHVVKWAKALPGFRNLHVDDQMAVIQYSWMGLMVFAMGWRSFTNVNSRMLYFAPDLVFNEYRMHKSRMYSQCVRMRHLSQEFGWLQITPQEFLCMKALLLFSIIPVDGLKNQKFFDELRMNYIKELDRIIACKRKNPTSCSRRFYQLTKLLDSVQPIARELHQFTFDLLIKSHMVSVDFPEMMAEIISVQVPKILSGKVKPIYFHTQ

`CCCCC(CC)COC(=O)COc1cc(Cl)c(Cl)cc1Cl` (stereo not drawn): the Potency result in assay [1], in assay [3], in assay [4], in assay [5], in [6] and in [8] was “inactive” throughout. Besides, the Potency result in [9], in assay [10], in assay [11], in assay [12] and in assay [17] was “inactive” in each case. For the same molecule, the result in assay [2], in [7], in assay [13], in [14], in [15] and in [16] was inactive.

Consider `CCOC(=O)C1CC(=O)C(=C(O)C2CC2)C(=O)C1` (stereo not drawn), for which the Potency entry in assay [1], in assay [3], in [4], in assay [6], in [18] and in assay [8] was “inactive” each time. The Potency entry in [9], in assay [10], in assay [11] and in [12] was “inactive” in each case. The outcome in assay [2], in assay [7], in assay [13], in assay [14], in assay [15] and in assay [16] was inactive.

As for `COc1ccccc1N1CCN(CCCNc2cc(=O)n(C)c(=O)n2C)CC1`, the Potency result in assay [1], in assay [3], in assay [4], in [6], in assay [18] and in assay [8] was “inactive” each time. In addition, the Potency entry in assay [9], in assay [11], in assay [12] and in [17] was “inactive” throughout. The result in assay [2], in assay [19], in assay [7], in assay [13], in assay [14] and in assay [15] was inactive. In addition, the molecule was classed as inactive in [16].

On to `CN1CCC[C@@H]1Cc1c[nH]c2ccc(CCS(=O)(=O)c3ccccc3)cc12`, for which, in assay [1], the Potency is 13.3 µM (active). Moreover, the outcome in assay [2], in assay [7], in [13], in [14], in assay [15] and in assay [16] was inactive. Also, the Potency result in [3], in [4], in [5], in assay [18], in assay [8] and in [10] was “inactive” each time. For the same molecule, the Potency result in [11], in assay [12] and in [17] was “inactive” each time.

For `CN1CCN(c2c(F)cc3c(=O)c(C(=O)O)cn4c3c2SCC4)CC1`, the Potency result in [1], in [3], in assay [4], in assay [6], in [18] and in [8] was “inactive” in each case. Further, the Potency entry in assay [10], in assay [11], in [12] and in [17] was “inactive” in each case. In addition, the outcome in assay [2], in assay [19], in assay [7], in assay [13], in assay [14] and in assay [15] was inactive. The molecule was classed as inactive in [16].

Turning to `COc1cc(Cl)ccc1Cl`, the Potency result in assay [1], in assay [3], in assay [4], in assay [5], in assay [18] and in assay [8] was “inactive” throughout. For the same molecule, the Potency result in [9], in assay [11], in assay [12] and in [17] was “inactive” in each case. For the same molecule, the molecule was classed as inactive in assay [2], in assay [19], in [7], in assay [13], in [14] and in [15]. Further, the outcome in assay [16] was inactive.

For the molecule `OC[C@H]1O[C@@H](O[C@H]2[C@H](O)[C@@H](O)[C@H](O)O[C@@H]2CO)[C@H](O)[C@@H](O)[C@H]1O`, the Potency entry in assay [1], in assay [3], in assay [4], in assay [20], in assay [18] and in assay [8] was “inactive” each time. In addition, the Potency entry in assay [9], in assay [10], in assay [11], in assay [12] and in [17] was “inactive” throughout. Further, the molecule was called inactive in assay [2], in assay [19], in assay [7], in assay [13], in assay [14] and in [15]. Further, in [16], the result was inactive.

For the molecule `CC1=C(O)C(=O)OC1C` (stereo not drawn), the Potency entry in assay [1], in assay [3], in assay [4], in assay [5], in assay [18] and in assay [8] was “inactive” throughout. Besides, the Potency result in assay [9] and in assay [12] was “inactive” each time. Further, the outcome in assay [2], in [19], in assay [7], in [13], in assay [14] and in [15] was inactive. For the same molecule, the result in [16] was inactive.
